{
  "source": "paper PMC10726135",
  "about": "“HNF4α isoforms regulate the circadian balance between carbohydrate and lipid metabolism in the liver”",
  "note": "In all, about 18,000 sequences were measured (“log2 normalized intensity”: median about 0.36, highest 2% from about 7.3 on). For the sample, the highest values were picked, then their nearest neighbours and some sequences at random.",
  "data": [
    {"target": "T1, HNF4alpha8 (COS-7 nuclear extract) (Homo sapiens, UniProt P41235-5 1-452)", "T1 sequence": "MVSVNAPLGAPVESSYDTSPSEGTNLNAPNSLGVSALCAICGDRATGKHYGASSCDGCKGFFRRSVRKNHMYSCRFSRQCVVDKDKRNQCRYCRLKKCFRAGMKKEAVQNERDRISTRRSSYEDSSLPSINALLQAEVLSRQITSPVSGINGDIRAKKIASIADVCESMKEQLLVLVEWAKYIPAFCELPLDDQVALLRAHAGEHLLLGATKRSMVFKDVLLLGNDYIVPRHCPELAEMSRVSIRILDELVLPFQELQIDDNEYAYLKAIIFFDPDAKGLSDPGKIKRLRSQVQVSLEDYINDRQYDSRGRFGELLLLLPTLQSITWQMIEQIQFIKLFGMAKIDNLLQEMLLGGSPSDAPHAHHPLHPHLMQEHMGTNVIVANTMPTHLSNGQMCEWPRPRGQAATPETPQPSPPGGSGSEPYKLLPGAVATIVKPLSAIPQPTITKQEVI", "assay": "protein-binding microarray; COS-7 nuclear extract on double-stranded Agilent 4x180k PBM; binding buffer, salt, pH and temperature not given in the material; high values mean tight binding", "conditions": "chain copies: 2; label: 3' end of strand 1 on the slide; dsDNA, one strand shown", "method_in_brief": "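Nuclear extracts of COS-7 cells transiently transfected with a human HNF4α isoform were applied to a custom Agilent SurePrint G3 4x180k array bearing ~44,000 double-stranded ~60-nt test sequences, each in quadruplicate. The bound protein was imaged on an Agilent G2565CA scanner at 2-µm resolution. Binding signal is the normalized, background-corrected gProcessedSignal from Agilent software.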", "units": {"binding signal": "log2 normalized intensity"}, "values": [
      {"sequence": "GACCATGTGATGTGAAGAGTGTGGACTTTCGCCTAGGGAGATTAGAGTATCGGTCGA", "binding signal": 4.87},
      {"sequence": "TCACACAAATGGATCTTTCTTCAAAAAGAGGCCTAGGGAGATTAGAGTATCGGTCGA", "binding signal": -0.0678},
      {"sequence": "CTCCCCCACGACAGAATTGACTCTTCGTTTGCCTAGGGAGATTAGAGTATCGGTCGA", "binding signal": 2.63},
      {"sequence": "CCTGACCTGCCCTTTGTCCCTCCTGCTAGTGCCTAGGGAGATTAGAGTATCGGTCGA", "binding signal": 3.93},
      {"sequence": "AACGGCCCAGGGTTAGAGGATGACCTTCCCGCCTAGGGAGATTAGAGTATCGGTCGA", "binding signal": 3.71},
      {"sequence": "TGGCGTATGCAGCAGGGCAGCAGCCTGACCGCCTAGGGAGATTAGAGTATCGGTCGA", "binding signal": 0.823},
      {"sequence": "TGTTTATCAGAGCAAAGTTCAATTTCCAACGCCTAGGGAGATTAGAGTATCGGTCGA", "binding signal": 4.31},
      {"sequence": "TAACGGTGAGGGAGGAGACTTTGACCTCTGGCCTAGGGAGATTAGAGTATCGGTCGA", "binding signal": 7.45},
      {"sequence": "TTTGTCAAATGCTTCCAAGAATTTAAGAGAGCCTAGGGAGATTAGAGTATCGGTCGA", "binding signal": -0.862},
      {"sequence": "TGCTCATAGCTACGGGTGACCTTGAGCACTGCCTAGGGAGATTAGAGTATCGGTCGA", "binding signal": 3.93},
      {"sequence": "GAAACTTATTGTGAACTGGAGCAAAGGTCAGCCTAGGGAGATTAGAGTATCGGTCGA", "binding signal": 5.97},
      {"sequence": "ACTTAAAAGAAGCTACTAGCAAATCTGCCCGCCTAGGGAGATTAGAGTATCGGTCGA", "binding signal": -0.288},
      {"sequence": "ATCTCCAAACGAGACTTTGGACTTTGGACTGCCTAGGGAGATTAGAGTATCGGTCGA", "binding signal": 11.9},
      {"sequence": "CAGATAATTACCTGGACTCTAGAGCCAGACGCCTAGGGAGATTAGAGTATCGGTCGA", "binding signal": 1.75},
      {"sequence": "GAAGCTGGTAGCATGGCTCAGTCCAAGTCCGCCTAGGGAGATTAGAGTATCGGTCGA", "binding signal": 0.896},
      {"sequence": "GTGCTGGTACATAGCAGGGGTTAGGTAAACGCCTAGGGAGATTAGAGTATCGGTCGA", "binding signal": -0.36},
      {"sequence": "GGGCTTTTGTCACATTCCAGACTTTGTACAGCCTAGGGAGATTAGAGTATCGGTCGA", "binding signal": 5.85},
      {"sequence": "GACCTCTGGACCTCATCTTCCTCCCCAATAGCCTAGGGAGATTAGAGTATCGGTCGA", "binding signal": 4.6},
      {"sequence": "TGCTAGAGTACTTGGACTTTAACCTTTAGAGCCTAGGGAGATTAGAGTATCGGTCGA", "binding signal": 9.71},
      {"sequence": "GGAGACCACTGGTGTAAGCTCTGGAGTCCAGCCTAGGGAGATTAGAGTATCGGTCGA", "binding signal": 1.64},
      {"sequence": "AGGAGATGTGGTGGACTTTAACGACCTTTGGCCTAGGGAGATTAGAGTATCGGTCGA", "binding signal": 5.28},
      {"sequence": "GACCTTCAGATGCAGTCCAGAAGGTCAGGAGCCTAGGGAGATTAGAGTATCGGTCGA", "binding signal": 4.19},
      {"sequence": "TCTGCTGTACATATTTGCCAAGTGATAAGGGCCTAGGGAGATTAGAGTATCGGTCGA", "binding signal": 1.01},
      {"sequence": "TTCTGGTCAAAGGTCAATGAAGCTCTTGCTGCCTAGGGAGATTAGAGTATCGGTCGA", "binding signal": 6.15}
    ]}
  ]
}
